Measurements published in PubChem BioAssay AID1259418 (Broad Institute, 2018).
Out of some 3,400 compounds screened, about 840 (25%) were called active. Another 11% or so got no clear call; they are omitted. Not all results are given here. Measured potencies and affinities stand elsewhere. Unmarked numbers belong to inactive results.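 How the source made its calls: active means fitted half-maximal concentration of signal decrease at or below twice the sample's top tested concentration; inconclusive means flat curve between -70 and -30 percent, or poor fit; inactive means flat within 30 percent, signal rise, or potency above limit.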

Experiment: T. gondii growth inhibition with IFN-gamma, dose response, cell-based, ME49Luc, HeLa, luciferase, 72 h (AID 1259418)
Conditions: T. gondii ME49Luc in IFN-y HeLa, stronger effect = lower value, -100% = high-dose IFN-γ control wells; at 19.5 µM unless noted

Question: Which max activity does the source give for `O=C(CCC1N=C2c3ccccc3N=C(SCc3cc(=O)n4ccccc4n3)N2C1=O)NCc1ccco1` (stereo unspecified) here?
Answer: 26.1% [at 1.35 µM]

Question: For `CCc1nc(OCC(=O)Nc2cc(OC)ccc2OC)c2ccccc2n1`, which max activity is on record?
Answer: -25% [at 2.6 µM]

Question: With `Cc1ccc(C)c(-c2coc(-c3ccc(NC(=O)C4CCCCC4)cc3)n2)c1` as the compound, how does the max activity read?
Answer: 10.4% [at 10 µM]

Question: For `Cc1ccc(-c2nc(Cn3nnc(-c4nc(-c5ccccc5C)no4)c3C)c(C)o2)cc1`, which max activity is on record?
Answer: 15.4% [at 0.16 µM]

Question: For `Cc1nc(CCNC(=O)C2CCN(S(=O)(=O)c3ccc(Cl)s3)CC2)cs1`, which max activity is on record?
Answer: -9.13%

Question: With `Cc1ccc(CNC2=NCCNC23CCN(S(=O)(=O)c2cccs2)CC3)cc1` as the compound, how does the max activity read?
Answer: 17.3% [at 10 µM]

Question: For `O=S(=O)(c1cccs1)N1CCC2(CC1)NCCN=C2NCc1cc(F)cc(F)c1`, which max activity is on record?
Answer: 10.2% [at 0.16 µM]

Question: For `Cc1cccc(CNC2=NCCNC23CCN(S(=O)(=O)c2cccs2)CC3)c1`, which max activity is on record?
Answer: 13.8%

Question: With `O=S(=O)(c1cccs1)N1CCC2(CC1)NCCN=C2NCc1ccc(F)c(Cl)c1` as the compound, how does the max activity read?
Answer: -41.7%

Question: Which max activity does the source give for `CCCC(=O)Nc1ccc(-c2nc(-c3ccccc3)co2)cc1` here?
Answer: 72.8% [at 10 µM]

Question: Which max activity does the source give for `Cc1nc(CCNC(=O)C2CCN(S(=O)(=O)c3ccc(Cl)cc3)CC2)cs1` here?
Answer: -9.1% [at 0.35 µM]

Question: Which max activity does the source give for `O=C(NCCc1csc(-c2ccccc2)n1)C1CCN(S(=O)(=O)c2ccccc2)CC1` here?
Answer: 11.6% [at 10 µM]

Question: Which max activity does the source give for `CCOc1ccc(S(=O)(=O)N2CCC(C(=O)NCCc3csc(-c4ccccc4)n3)CC2)cc1` here?
Answer: 21.5% [at 5 µM]

Question: Which max activity does the source give for `Cc1nc(CCNC(=O)C2CCN(S(=O)(=O)c3ccc(CC(C)C)cc3)CC2)cs1` here?
Answer: -7.19% [at 1.35 µM]

Question: With `Cc1cc(C)cc(S(=O)(=O)N2CCC(C(=O)NCCc3csc(-c4ccccc4)n3)CC2)c1` as the compound, how does the max activity read?
Answer: 16.8% [at 10 µM]

Question: Which max activity does the source give for `O=C(NCCc1csc(-c2ccccc2)n1)C1CCN(S(=O)(=O)c2cccc(F)c2)CC1` here?
Answer: 8.1% [at 5 µM]

Question: With `O=C(NCCc1csc(-c2ccccc2)n1)C1CCN(S(=O)(=O)c2cccs2)CC1` as the compound, how does the max activity read?
Answer: 11.2% [at 0.16 µM]

Question: For `Cc1ccc(S(=O)(=O)N2CCC(C(=O)NCCc3csc(-c4ccccc4)n3)CC2)cc1`, which max activity is on record?
Answer: 5.41% [at 5 µM]

Question: For `COC(=O)c1sccc1S(=O)(=O)N[C@@H]1CC[C@@H](N)C1`, which max activity is on record?
Answer: 17.5%

Question: For `CCc1c(C)sc2c1CCN(Cc1nc(-c3cccc(Cl)c3)oc1C)C2c1ccccc1` (stereo unspecified), which max activity is on record?
Answer: 7.75% [at 0.68 µM]

Question: With `COc1cccc(-c2nc3c(s2)CN(S(=O)(=O)c2ccc(CC(C)C)cc2)CC3)c1` as the compound, how does the max activity read?
Answer: 8.23% [at 2.6 µM]

Question: With `CCc1ccccc1Nc1nc(-c2ccc(OC)cc2)nc2ccccc12` as the compound, how does the max activity read?
Answer: -9.45% [at 0.16 µM]

Question: Which max activity does the source give for `COc1ccccc1-c1nc(Cn2nnc(-c3nc(-c4ccccc4)no3)c2C)c(C)o1` here?
Answer: -9.24% [at 1.35 µM]

Question: For `Cc1cccc(C2=NC3(CCN(Cc4ccccc4C)CC3)NC2=O)c1`, which max activity is on record?
Answer: 12% [at 0.16 µM]

Question: Which max activity does the source give for `O=C(Cc1ccc(F)cc1)Nc1ccc(-c2nc(-c3ccccc3)co2)cc1` here?
Answer: 4.13% [at 5 µM]

Question: Which max activity does the source give for `COc1ccc(-c2nc(Nc3ccc(C)cc3Cl)c3ccccc3n2)cc1` here?
Answer: -11.8% [at 2.6 µM]

Question: Which max activity does the source give for `NC(=O)C1(N2CCCCC2)CCN(c2ncc(NC(=O)c3ccccc3F)cc2C(=O)O)CC1` here?
Answer: 15.7% [at 2.6 µM]

Question: With `CCCc1ccc(S(=O)(=O)N2CCc3nc(-c4cccc(OC)c4)sc3C2)cc1` as the compound, how does the max activity read?
Answer: -6.99% [at 2.6 µM]

Question: With `COc1cc(OC)cc(C(=O)N2CCC3(CC2)Nc2ccc(C)c(C)c2-n2cccc23)c1` as the compound, how does the max activity read?
Answer: -13.1% [at 0.35 µM]

Question: With `O=C(NCCc1csc(-c2ccccc2)n1)C1CCN(C(=O)Cc2ccc(Cl)cc2)CC1` as the compound, how does the max activity read?
Answer: 8.14%

Question: For `COc1cccc(CC(=O)N2CCC(C(=O)NCCc3csc(-c4ccccc4)n3)CC2)c1`, which max activity is on record?
Answer: 8.89% [at 10 µM]

Question: For `COc1ccc(-c2nc3c([nH]2)c(=O)n(C)c(=O)n3C)cc1OC`, which max activity is on record?
Answer: 40.8% [at 0.35 µM]

Question: For `Cc1ccc(CCNC(=O)CCC2Nc3c4ccccc4nc(=S)n3C2=O)cc1` (stereo unspecified), which max activity is on record?
Answer: 13.4% [at 10 µM]

Question: With `CN(C)CC(=O)N1C[C@@H]2N[C@H](C1)C2c1ccc(C2=CCCCC2)cc1` (stereo partly specified) as the compound, how does the max activity read?
Answer: 18.8% [at 9 µM]

Question: With `COc1cccc(S(=O)(=O)N2CC[C@@H]3[C@H](CO)Nc4ccc(C5=CCCCC5)cc4[C@@H]32)c1` as the compound, how does the max activity read?
Answer: 8.73% [at 10 µM]

Question: Which max activity does the source give for `Cc1nc(CCNC(=O)[C@H]2CCCN2S(=O)(=O)c2cccs2)cs1` here?
Answer: 7.39% [at 0.16 µM]

Question: For `O=C(NCCCN1CCC(N2CCCCC2)CC1)c1nnc2ccc(-c3ccccc3)nn12`, which max activity is on record?
Answer: 16.2% [at 0.16 µM]

Question: Which max activity does the source give for `Cc1cccc(C(=O)N2CCC3(CC2)Nc2ccc(C)c(C)c2-n2cccc23)c1` here?
Answer: 11.2% [at 0.68 µM]

Question: For `Cc1oc(-c2ccccc2)nc1Cn1nnc(-c2nc(-c3ccc4c(c3)OCO4)no2)c1C`, which max activity is on record?
Answer: 8.48% [at 10 µM]

Question: Which max activity does the source give for `COc1ccc(-c2nc(NCC3CCN(Cc4cccc(C)c4)CC3)c3ccccc3n2)cc1` here?
Answer: -18.6% [at 2.6 µM]

Question: With `O=S(=O)(Cc1ccccc1)N1CC2CN(Cc3cccc(Cl)c3)CC2C1` (stereo unspecified) as the compound, how does the max activity read?
Answer: 9.94%

Question: Which max activity does the source give for `COc1cccc(CN2CCc3nc(SCc4nc(-c5ccccc5)oc4C)[nH]c(=O)c3C2)c1` here?
Answer: 24.2% [at 2.6 µM]

Question: With `COc1ccc(-c2nc(NCC3CCN(Cc4cccc(Cl)c4)CC3)c3ccccc3n2)cc1` as the compound, how does the max activity read?
Answer: -31.6% [at 10 µM]

Question: With `COCCC(=O)c1cc2c(s1)CCN2Cc1cccnc1` as the compound, how does the max activity read?
Answer: 26.4%

Question: With `COc1cccc(CNC(=O)N2CCc3nc(-c4ccccc4)sc3C2)c1` as the compound, how does the max activity read?
Answer: -15% [at 5 µM]

Question: With `Cc1ccccc1S(=O)(=O)N1CCCCN2[C@H](CO)[C@H](c3ccc(C#CCN(C)C)cc3)[C@@H]2C1` as the compound, how does the max activity read?
Answer: -17.9%

Question: For `Cc1ccccc1S(=O)(=O)N1CCCCN2[C@H](CO)[C@H](c3ccc(C#CCN(C)C)cc3)[C@H]2C1`, which max activity is on record?
Answer: 23.7%

Question: For `Cc1cccc(N2CCN(c3nc(-c4ccc(Cl)cc4)nc4ccccc34)CC2)c1C`, which max activity is on record?
Answer: 10.6%

Question: With `c1cc(-c2nccn2CCn2ccnc2)ccn1` as the compound, how does the max activity read?
Answer: 11.4%

Question: With `COc1cccc(CNc2nc(-c3ccc(Cl)cc3)nc3ccccc23)c1` as the compound, how does the max activity read?
Answer: -22% [at 1.35 µM]

Question: For `O=S(=O)(c1cccc(F)c1)N1CC[C@@H]2[C@H]1c1cc(Br)ccc1N[C@@H]2CO`, which max activity is on record?
Answer: 35.2% [at 10 µM]

Question: Which max activity does the source give for `OC[C@@H]1Nc2ccc(-c3cccc(F)c3)cc2[C@H]2[C@@H]1CCN2Cc1ccc(F)cc1` here?
Answer: 42.2% [at 10 µM]

Question: For `Cc1ccc(-c2csc(-c3cccn3CC(=O)N3CCC4(CC3)OCCO4)n2)cc1`, which max activity is on record?
Answer: 11.8% [at 5 µM]

Question: Which max activity does the source give for `Cc1oc(-c2ccccc2)nc1Cn1nnc(-c2nc(-c3ccc(F)c(Cl)c3)no2)c1C` here?
Answer: -12.6% [at 1.35 µM]

Question: With `O=C(COc1ccccc1)N1CCC2(CC1)Nc1cc(F)ccc1-n1cccc12` as the compound, how does the max activity read?
Answer: 10.6% [at 5 µM]

Question: With `CCOc1ccc(-c2nc(CN3CCN(C(=O)Nc4ccccc4C(=O)OC)CC3)c(C)o2)cc1` as the compound, how does the max activity read?
Answer: 6.24% [at 0.16 µM]

Question: Which max activity does the source give for `COc1cc(CCC(=O)N2CCC3(CC2)Nc2ccc(C)c(C)c2-n2cccc23)cc(OC)c1OC` here?
Answer: -12.8% [at 2.6 µM]

Question: With `O=C(c1ccc(F)cc1)N1CCC2(CC1)Nc1ccc(Cl)cc1-n1cccc12` as the compound, how does the max activity read?
Answer: 13.8% [at 0.68 µM]

Question: Which max activity does the source give for `O=C(c1ccccc1F)N1CCC2(CC1)Nc1ccc(Cl)cc1-n1cccc12` here?
Answer: -6.53% [at 0.35 µM]

Question: Which max activity does the source give for `COc1ccc(-c2nc(NCCc3ccc(SC)cc3)c3ccccc3n2)cc1` here?
Answer: -32.9%

Question: For `CCOC(=O)CSC1=Nc2ccccc2C2=NC(CC(=O)NCc3ccc(F)cc3)C(=O)N12` (stereo unspecified), which max activity is on record?
Answer: 17.3%

Question: Which max activity does the source give for `CS(=O)(=O)N1CC(=O)N2[C@@H](CO)[C@H](c3ccc(C#Cc4ccc(F)cc4)cc3)[C@@H]2C1` here?
Answer: 11.8% [at 10 µM]

Question: With `CS(=O)(=O)N1CC(=O)N2[C@H](CO)[C@@H](c3ccc(C#CCC4CCCC4)cc3)[C@H]2C1` as the compound, how does the max activity read?
Answer: 29.5% [at 11 µM]

Question: With `CS(=O)(=O)N1CC(=O)N2[C@H](CO)[C@@H](c3ccc(Br)cc3)[C@H]2C1` as the compound, how does the max activity read?
Answer: 27.1%

Question: Which max activity does the source give for `CC(C)C#Cc1ccc([C@H]2[C@@H](CO)N3C(=O)CN(S(=O)(=O)c4ccccc4)C[C@H]23)cc1` here?
Answer: -8.27% [at 10 µM]

Question: With `CC(C)C#Cc1ccc([C@H]2[C@@H](CO)N3C(=O)CN(S(=O)(=O)c4ccccc4)C[C@@H]23)cc1` as the compound, how does the max activity read?
Answer: 19.2% [at 10 µM]

Question: For `CS(=O)(=O)N1CC(=O)N2[C@H](CO)[C@H](c3ccc(C#CCC4CCCC4)cc3)[C@@H]2C1`, which max activity is on record?
Answer: 13.6% [at 10 µM]

Question: Which max activity does the source give for `Cc1ccc(C)c(CSc2ccc(-c3sc(-c4ccc(F)cc4)nc3C)nn2)c1` here?
Answer: -9.1% [at 5 µM]

Question: With `COc1ccc(-c2nc(NCc3ccccc3OC)c3ccccc3n2)cc1` as the compound, how does the max activity read?
Answer: -10.7% [at 0.68 µM]

Question: Which max activity does the source give for `O=C(Nc1ccc(-c2nc(-c3cccc(Br)c3)co2)cc1)Nc1cccc(F)c1` here?
Answer: -13.2% [at 2.6 µM]

Question: Which max activity does the source give for `COc1ccc(-n2c(C)cc(CNS(=O)(=O)c3ccc4c(c3)CCC(=O)N4)c2C)cc1` here?
Answer: 35.1%
